# The full ranking holds about 5,000 sequences; the median of “log2 normalized fluorescence” is about 0.089, and the highest 2% start at about 0.81. The list comes from a sample in which the highest values are over-represented; it also holds similar and randomly drawn sequences.
# Molecular target: MYC (p64);MAX (p21), in MYC:MAX (human;human, UniProt P01106-1;P61244-2 1-439;1-151, |)
# Assay: protein-binding microarray (anti-MAX antibody); PBM: 15 mM Tris-HCl pH 7.5, 100 mM KCl, 0.075% NP40, 7.5 mM beta-mercaptoethanol, 375 ng/ul BSA, 8 ng/ul poly(dA-dT):(dA-dT), 550 ng complex, 60 min, room tempe; high values mean tight binding
# Settings: protein: recombinant;recombinant; tags: 6xHis;6xHis; copies: 1;1; label: 3' end of printed strand (linker) attached to glass slide; dsDNA, one strand shown
# Summary of the method: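 Binding is reported as log2 normalized fluorescence. Recombinant His-tagged human MYC:MAX or MAX:MAX dimers expressed in E. coli (550 ng) were incubated with a custom Agilent glass array for 60 min at room temperature in Tris-KCl buffer, pH 7.5, containing NP40, BSA and poly(dA-dT) competitor. The array carried ~5000 unique 12-nt sequences, each spotted in triplicate and made double-stranded by primer extension, and bound protein was detected with anti-MAX and secondary antibodies and scanned at 543 nm.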
# Chain of MYC (p64);MAX (p21), in MYC:MAX (P01106 16-454, chain 1 of 2): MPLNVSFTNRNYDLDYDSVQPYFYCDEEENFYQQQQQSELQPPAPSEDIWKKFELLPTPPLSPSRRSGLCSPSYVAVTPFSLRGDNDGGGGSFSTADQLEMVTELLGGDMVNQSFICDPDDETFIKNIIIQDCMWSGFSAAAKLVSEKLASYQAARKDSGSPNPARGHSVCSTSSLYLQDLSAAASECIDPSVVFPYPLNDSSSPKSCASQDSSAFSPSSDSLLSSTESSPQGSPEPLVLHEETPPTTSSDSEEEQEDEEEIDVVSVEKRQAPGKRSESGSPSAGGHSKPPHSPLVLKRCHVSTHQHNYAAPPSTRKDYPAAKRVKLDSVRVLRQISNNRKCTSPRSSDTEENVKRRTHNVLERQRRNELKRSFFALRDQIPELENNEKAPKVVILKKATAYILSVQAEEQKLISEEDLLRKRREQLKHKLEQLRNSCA
# Chain of MYC (p64);MAX (p21), in MYC:MAX (P61244 other isoform, or with tags, fused parts or gaps |, chain 2 of 2): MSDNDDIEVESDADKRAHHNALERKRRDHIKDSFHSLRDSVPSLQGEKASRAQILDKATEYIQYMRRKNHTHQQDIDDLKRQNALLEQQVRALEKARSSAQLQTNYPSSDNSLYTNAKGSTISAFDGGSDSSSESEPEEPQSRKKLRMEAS
row,Sequence,binding signal
1,CCGGCAGACACGAGGTTTTAATAGCTAAGATTACTATATCGACG,0.64 log2 normalized fluorescence
2,CCGGCTGATGAGCAGTATTAATAGCTAAGATTACTATATCGACG,-0.0208 log2 normalized fluorescence
3,CCGGCTGTCACGTGGTATTAATAGCTAAGATTACTATATCGACG,0.706 log2 normalized fluorescence
4,CCGGCTGACACGGCGTATTAATAGCTAAGATTACTATATCGACG,0.188 log2 normalized fluorescence
5,CCGGCAGACACGTCGTATTAATAGCTAAGATTACTATATCGACG,0.32 log2 normalized fluorescence
6,CCGGCTTACACGTGCTATTAATAGCTAAGATTACTATATCGACG,1.02 log2 normalized fluorescence
7,CCGGCTGACACGACATATTAATAGCTAAGATTACTATATCGACG,0.459 log2 normalized fluorescence
8,CCGGCTGAGGGTCGGTATTAATAGCTAAGATTACTATATCGACG,0.137 log2 normalized fluorescence
9,CCGGCTGACAGTTGGTATTAATAGCTAAGATTACTATATCGACG,0.112 log2 normalized fluorescence
10,CCGGCTGATCAAGGGTATTAATAGCTAAGATTACTATATCGACG,0.0432 log2 normalized fluorescence
11,CCGGCGCTCACGTGGTATTAATAGCTAAGATTACTATATCGACG,0.815 log2 normalized fluorescence
12,CCGGCTGACGTTGTGTATTAATAGCTAAGATTACTATATCGACG,0.16 log2 normalized fluorescence
13,CCGGCTGACACGTGCGCTTAATAGCTAAGATTACTATATCGACG,0.633 log2 normalized fluorescence
14,CCGGCTGACACGTGCACTTAATAGCTAAGATTACTATATCGACG,0.88 log2 normalized fluorescence
15,CCGGCTGACACGTGACCTTAATAGCTAAGATTACTATATCGACG,0.633 log2 normalized fluorescence
16,CCGGCTGACACGTGCCCTTAATAGCTAAGATTACTATATCGACG,0.7 log2 normalized fluorescence
17,CCGGCTGAAAAAGGGTATTAATAGCTAAGATTACTATATCGACG,-0.0246 log2 normalized fluorescence
18,CCGGCCGACACCTGTTATTAATAGCTAAGATTACTATATCGACG,0.432 log2 normalized fluorescence
19,CCGGCTGATGGTCCGTATTAATAGCTAAGATTACTATATCGACG,0.278 log2 normalized fluorescence
20,CCGGCACCCACGTGGTATTAATAGCTAAGATTACTATATCGACG,0.845 log2 normalized fluorescence
21,CCGGCTGAGTGAGTGTATTAATAGCTAAGATTACTATATCGACG,0.08 log2 normalized fluorescence
22,CCGGCTGGCACGTGGTGTTAATAGCTAAGATTACTATATCGACG,0.954 log2 normalized fluorescence

row,Sequence,binding signal
1,CCGGCTGACACGTGTGGTTAATAGCTAAGATTACTATATCGACG,0.792 log2 normalized fluorescence
2,CCGGCTGAATACCTGTATTAATAGCTAAGATTACTATATCGACG,0.159 log2 normalized fluorescence
3,CCGGCTGGCACGTGGTATTAATAGCTAAGATTACTATATCGACG,0.809 log2 normalized fluorescence
4,CCGGCTGAACGAAAGTATTAATAGCTAAGATTACTATATCGACG,0.0903 log2 normalized fluorescence
5,CCGGCTGACACGTGACGTTAATAGCTAAGATTACTATATCGACG,0.654 log2 normalized fluorescence
6,CCGGCTGATACTTGGTTTTAATAGCTAAGATTACTATATCGACG,0.0375 log2 normalized fluorescence
7,CCGGCTAGCACGTGGTATTAATAGCTAAGATTACTATATCGACG,0.917 log2 normalized fluorescence
8,CCGGCAGACTCGTTGTATTAATAGCTAAGATTACTATATCGACG,0.374 log2 normalized fluorescence
9,CCGGCTGACGAGATGTATTAATAGCTAAGATTACTATATCGACG,0.0764 log2 normalized fluorescence
10,CCGGCTCGCACGTGGTATTAATAGCTAAGATTACTATATCGACG,0.665 log2 normalized fluorescence
11,CCGGCTTACACGTGGTATTAATAGCTAAGATTACTATATCGACG,0.847 log2 normalized fluorescence
12,CCGGCCGCCACGTAGTATTAATAGCTAAGATTACTATATCGACG,0.312 log2 normalized fluorescence
13,CCGGCTGAGTTTCCGTATTAATAGCTAAGATTACTATATCGACG,-0.0243 log2 normalized fluorescence
14,CCGGCTAACACATGGTATTAATAGCTAAGATTACTATATCGACG,0.6 log2 normalized fluorescence
15,CCGGCTGACACGTGCTGTTAATAGCTAAGATTACTATATCGACG,0.743 log2 normalized fluorescence
16,CCGGCTGAACCAGTGTATTAATAGCTAAGATTACTATATCGACG,0.036 log2 normalized fluorescence
17,CCGGCTCACACGTTTTATTAATAGCTAAGATTACTATATCGACG,0.662 log2 normalized fluorescence
18,CCGGCTGACTGTGAGTATTAATAGCTAAGATTACTATATCGACG,0.00564 log2 normalized fluorescence
19,CCGGCAGTCACGTGGTATTAATAGCTAAGATTACTATATCGACG,0.893 log2 normalized fluorescence
20,CCGGCTGGTACGTGGTCTTAATAGCTAAGATTACTATATCGACG,0.364 log2 normalized fluorescence
21,CCGGCTGTCACGTGTTCTTAATAGCTAAGATTACTATATCGACG,0.848 log2 normalized fluorescence
22,CCGGCTGATGGCCTGTATTAATAGCTAAGATTACTATATCGACG,0.18 log2 normalized fluorescence

row,Sequence,binding signal
1,CCGGCTGACAACTGGTTTTAATAGCTAAGATTACTATATCGACG,0.195 log2 normalized fluorescence
2,CCGGCCTGCACGTGGTATTAATAGCTAAGATTACTATATCGACG,0.875 log2 normalized fluorescence
3,CCGGCTGAGCCAATGTATTAATAGCTAAGATTACTATATCGACG,0.00395 log2 normalized fluorescence
4,CCGGCTGACGCGGAGTATTAATAGCTAAGATTACTATATCGACG,0.127 log2 normalized fluorescence
5,CCGGCTGATAACAGGTATTAATAGCTAAGATTACTATATCGACG,-0.0157 log2 normalized fluorescence
6,CCGGCTAACACGTGGTTTTAATAGCTAAGATTACTATATCGACG,1.01 log2 normalized fluorescence
7,CCGGCTGAATGTTGGTATTAATAGCTAAGATTACTATATCGACG,0.176 log2 normalized fluorescence
8,CCGGCTGACACGTGCAGTTAATAGCTAAGATTACTATATCGACG,0.746 log2 normalized fluorescence
9,CCGGCTGACGTACGGTATTAATAGCTAAGATTACTATATCGACG,0.112 log2 normalized fluorescence
10,CCGGCTTACACGTGGCGTTAATAGCTAAGATTACTATATCGACG,0.878 log2 normalized fluorescence
11,CCGGCTGAAGGGTGGTATTAATAGCTAAGATTACTATATCGACG,0.18 log2 normalized fluorescence
12,CCGGCTGATGATGCGTATTAATAGCTAAGATTACTATATCGACG,0.112 log2 normalized fluorescence
13,CCGGCTTTCACGTGGTATTAATAGCTAAGATTACTATATCGACG,0.847 log2 normalized fluorescence
14,CCGGCTTACACGTGATATTAATAGCTAAGATTACTATATCGACG,0.75 log2 normalized fluorescence
15,CCGGCTGAGTTCCCGTATTAATAGCTAAGATTACTATATCGACG,0.0824 log2 normalized fluorescence
16,CCGGCTGATGGGTTGTATTAATAGCTAAGATTACTATATCGACG,0.152 log2 normalized fluorescence
17,CCGGCTGAGCGATAGTATTAATAGCTAAGATTACTATATCGACG,-0.0333 log2 normalized fluorescence
18,CCGGCTAATACGTGGTATTAATAGCTAAGATTACTATATCGACG,0.38 log2 normalized fluorescence
19,CCGGCTGACCCCGTGTATTAATAGCTAAGATTACTATATCGACG,0.42 log2 normalized fluorescence
20,CCGGCTGCATCGTGGTATTAATAGCTAAGATTACTATATCGACG,0.636 log2 normalized fluorescence
